# Screening data (PubChem BioAssay)
# Shown are actives, neighbours in structure and some others; about 3.4% of the full set was active somewhere.
# Sm TGR inh: blocks Schistosoma mansoni thioredoxin glutathione reductase; purified TGR, DTNB reduction, TNB absorbance 405 nm; Potency, µM (titrated, usually from 114 µM), inactives show at the highest dose activity change, negative = inhibition, hits mostly inhibitors; 3% of 360,000 active; note: nearly all actives have a fitted effect of over 60% in size
#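 TGR 20 nM + NADPH 100 uM (dispensed conc.), cpd preinc 15 min RT; start with NADPH (500 uM addition) then DTNB (15 mM addition). Kinetic TNB absorbance, 405 nm filter. Four-parameter Hill fit across titration.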
# FBPA Giardia inh: Giardia lamblia aldolase inhibition | A8B2U2 | purified Giardia FBPA | Potency, µM (titrated, usually from 59.6 µM), for inactives: top-dose activity, negative = inhibition, usual class: inhibitors | 0.71% of 290,000 active; note: nearly all actives have a fitted effect of over 55% in size
# Target sequence (A8B2U2 whole entry, looked up): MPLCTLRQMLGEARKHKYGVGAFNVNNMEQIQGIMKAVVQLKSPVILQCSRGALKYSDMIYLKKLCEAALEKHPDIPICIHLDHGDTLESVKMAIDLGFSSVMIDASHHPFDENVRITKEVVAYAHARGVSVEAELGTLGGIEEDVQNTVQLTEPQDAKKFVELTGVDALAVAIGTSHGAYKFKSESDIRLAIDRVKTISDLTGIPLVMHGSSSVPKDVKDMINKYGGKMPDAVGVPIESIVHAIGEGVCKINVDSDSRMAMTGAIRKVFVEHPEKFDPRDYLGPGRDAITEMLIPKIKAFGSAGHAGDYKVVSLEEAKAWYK
#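 Giardia FBPA (40 nM reagent) was preincubated 10 min at RT with compound (up to 57.5 uM final), then substrate plus GAPDH/TPI/NAD/arsenate coupling system with diaphorase/resazurin was added; resorufin fluorescence (525/598 nm) was read after 20 min.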
# AmpC inh no detg: AmpC beta-lactamase inhibition without detergent | P00811 | AmpC nitrocefin hydrolysis, absorbance 480 nm, 0.0001% Triton | Potency, µM (series often up to 57.1 µM), for inactives: top-dose activity change, negative = inhibition, hits mostly inhibitors | 0.52% of 330,000 active | AID 485341;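 note: plate controls were no compound for no effect and no enzyme for full effect; nearly all actives have a fitted effect of over 20% in size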
#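 AmpC (5.3 nM in the dispensed reagent) in 20 mM phosphate pH 7.0 with 0.01% (detergent screen) or 0.0001% Triton X-100 was preincubated with compounds for 15 min at room temperature. Nitrocefin was then added from an 800 uM solution, and hydrolysis was followed at 480 nm.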
# RE007 growth inh: less growth of the S. pombe RE007 Vpr strain; S. pombe RE007 Vpr strain, BacTiter-Glo ATP luminescence, 24 h; Potency, µM (top dose mostly 92.2 µM), without a hit: top-dose activity change, negative = less growth, actives largely listed as inhibitors; 0.21% of 360,000 active; active = well fitted falling curve with a large enough effect; inconclusive = small, poorly fitted or top-dose-only effect; inactive = no such curve, though single readings can be large or run the other way; note: nearly all actives have a fitted effect of over 50% in size
#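 Fission yeast strain RE007, carrying one chromosomally integrated HIV-1 vpr copy, was seeded at OD 0.01 in PMG+AL medium with 23 nL pinned compound. After 24 h at 30 °C and 99% humidity, viability was read by BacTiter-Glo luminescence.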
# AmpC inh detg: AmpC beta-lactamase inhibition with detergent present | 0.041% of 370,000 active | AmpC hydrolysis of nitrocefin, absorbance 480 nm, 0.01% Triton | P00811 | Potency, µM (top dose mostly 114 µM), without a hit: at the top dose activity change, negative = inhibition, hits mostly inhibitors;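 note: 0% = no-compound wells and -100% = no-enzyme wells; nearly all actives have a fitted effect of over 25% in size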
#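 20 mM phosphate pH 7.0 + 0.01% (detergent screen) or 0.0001% Triton X-100; 5.3 nM AmpC reagent; cpd preinc 15 min RT; nitrocefin (800 uM stock) to start; A480 q20 s × 4 min; Activity was normalised to no-enzyme and no-compound control wells.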
# The depositor's hits bear a star; ? = inconclusive; . = no result shown; [ ] = another dose, or the depositor's remark. Unless noted, calls come from the whole dose curve; as a rule, active = well fitted curve in the direction sought with a large enough effect; inconclusive = small, poorly fitted or top-dose-only effect, or another doubt; inactive = no such curve, though single readings can be large; an effect the other way counts as inactive or inconclusive. Unless noted, % is set by controls: 0 for no effect and ±100 for the full control effect; potency is the fitted concentration of half-maximal effect.
SMILES,Sm TGR inh,FBPA Giardia inh,AmpC inh no detg,RE007 growth inh,AmpC inh detg
COC(=O)CNc1c(-c2ccccn2)nc2ccc(Br)cn12,40µM*,-14%,2%,-16%,?
CC(c1ccccc1)N1C(=O)CC(Sc2ncccc2C(=O)O)C1=O (centres undefined),35µM*,10%,-4%,3%,?
CCc1nc(-c2ccccc2)c2ccccn12,?,4.5µM*,-7%,11%,-2%
Cc1ccc(C(=O)Nc2cccc(C(=O)N/N=C/c3ccccc3F)c2)cc1,1%,-18%,-40%,-1%,7%
CCc1ccc(CN(C)Cc2nc(Cc3ccc(OC)c(OC)c3)no2)nc1,32µM*,-23%,80%,-14%,-3%
CCOC(=O)c1[nH]c(=O)[nH]c1CSc1nc(C)cc(C)n1,35µM*,-5%,-21%,-3%,1%
CN(C)c1ccc(NC(=O)CSc2nnc(C3CCCCC3)n2N)cc1,-35%,13%,-10%,-17%,-7%
CCCCCCOc1ccc(N2C(=O)CC(SCCN)C2=O)cc1 (centres undefined),-35%,?,28%,-13%,1%
CCC(=O)Nc1cccc(NC(=S)NC(=O)c2ccccc2)c1,45µM*,?,-28%,-3%,-12%
Cc1ccc(SC[C@H](c2ccccc2)N2CCN(C)CCC2=O)cc1,40µM*,3%,103%,-11%,4%
CCN1C(=O)CC(N2CCC(c3nc4ccccc4[nH]3)CC2)C1=O (centres undefined),0%,0%,-6%,-3%,3%
Cn1nnnc1SCC(=O)N1c2ccccc2Sc2ccc(Cl)cc21,6%,-4%,1.3µM*,22%,1%
Cc1oc(-c2cccc(Cl)c2)nc1CS(=O)(=O)CC(=O)NC1CCCC1,45µM*,7%,47%,-12%,-18%
COc1ccc(C(CNC(=O)c2ccco2)N2CCOCC2)cc1 (centres undefined),-4%,.,-19%,-3%,-3%
N#CC(C#N)=Cc1ccc(OCC(=O)N2CCOCC2)cc1,2.5µM*,-13%,-18%,2%,-4%
CC(C)=CCc1c(O)ccc(C(=O)Cc2ccccc2)c1O,6%,-6%,-60%,35µM*,?
CCOc1ccc(-c2nnc(SCC(=O)Nc3cc(C)ccc3OC)o2)cc1,11µM*,.,.,.,27%
CCOc1ccc(OCC)c(NC(=O)C2C3C=CC(O3)C2C(=O)NCc2ccco2)c1 (centres undefined),50µM*,-20%,3%,6%,4%
Cc1cc(C)cc(N(C(=O)c2ccco2)C(C(=O)NC2CCCC2)c2ccncc2)c1 (centres undefined),-14%,2%,24%,3%,-1%
Cc1cccc(C)c1NC(=O)C1(C)CSCC(=O)N1CCc1ccc(O)cc1 (centres undefined),.,.,.,0%,.
O=C(O)c1ccc(N/N=C/c2c[nH]c3ccccc23)cc1,-16%,-5%,-16%,-10%,4%
CSCCC(NC(=O)C1CCC(C)CC1)C(=O)NCCN1CCOCC1 (centres undefined),5%,-1%,-3%,-3%,2%
CC(C)c1nnc(NC(=O)CCS(=O)(=O)c2ccccc2)s1,18µM*,-11%,-11%,5%,2%
O=C(c1nn2c(C(F)(F)F)cc(-c3ccco3)nc2c1Br)N1CCCc2ccccc21,35µM*,2%,-4%,11%,?
Cc1ccc2cc(C(c3nnnn3Cc3ccccc3)N3CCN(c4ccccc4)CC3)c(=O)[nH]c2c1 (centres undefined),22µM*,-16%,-14%,5%,5%
CCOCCCNC(=O)/C(C#N)=C/c1ccc(-c2ccc(S(=O)(=O)N3CCOCC3)cc2)o1,?,-11%,182%,.,0%
CC(C)(C)OC(=O)N1CCC(c2c(C(=O)O)cnn2-c2ccccc2)CC1,-3%,-6%,-13%,7%,-9%
COc1cccc(N2C(=O)CC(Sc3nc(C)cc(C)n3)C2=O)c1 (centres undefined),-20%,5%,-6%,-6%,?
